Only some compounds are listed: those with a hit (about 9% of all), similar ones and a draw of the others.
ALDH1A1 block: qHTS Assay for Inhibitors of Aldehyde Dehydrogenase 1 (ALDH1A1); Aldehyde dehydrogenase 1A1 (Homo sapiens), P00352; Purified ALDH1A1, NADH fluorescence, propionaldehyde substrate; Potency, µM (highest dose often 75.3 µM), usual class: inhibitors; 7.3% of 220,000 active; AID 1030, 2008
IMPase cell inh: qHTS Assay for Identifying the Cell-Membrane Permeable IMPase Inhibitors; inhibition (IP1 accumulation), % at 46.1 µM; CHO-M1 cells, IP1 accumulation, HTRF TR-FRET ratio; 120,000 tested, under 10 active; Inositol monophosphatase 1 (Rattus norvegicus), P97697; active = well fitted curve in the direction sought with a large enough effect in the signal ratio, not every such curve was filed as active; inconclusive = small, poorly fitted or top-dose-only effect, or a change in a side signal; inactive = no such curve, though single readings can be large or run the other way; the % refers to the signal ratio;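 also: cells stimulated with carbachol in lithium chloride buffer; higher means more IMPase inhibition seen as more IP1 and lower FRET ratio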
Target sequence (P97697 whole entry, looked up): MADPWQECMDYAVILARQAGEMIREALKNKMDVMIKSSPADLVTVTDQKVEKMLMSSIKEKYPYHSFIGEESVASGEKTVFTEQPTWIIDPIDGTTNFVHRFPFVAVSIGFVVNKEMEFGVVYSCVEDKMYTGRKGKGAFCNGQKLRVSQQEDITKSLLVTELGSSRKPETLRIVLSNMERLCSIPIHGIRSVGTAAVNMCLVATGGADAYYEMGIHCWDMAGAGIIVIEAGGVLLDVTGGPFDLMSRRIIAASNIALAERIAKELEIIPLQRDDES
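CHO-M1, 2000 cells/well, cultured 16–30 h; cpd up to 46 uM; carbachol (50 uM solution, stimulation buffer w/ 50 mM LiCl, pH 7.4), 30 min 37C; IP-One TR-FRET, 10 min RT; Ex 320/Em 665, 620; Hill-fit AC50.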
HPGD block: qHTS Assay for Inhibitors of HPGD (15-Hydroxyprostaglandin Dehydrogenase); purified HPGD, NADH fluorescence kinetic, PGE2 substrate; 4.3% of 150,000 active; Potency, µM, most hits filed as inhibitors
Target sequence (P15428 whole entry, looked up): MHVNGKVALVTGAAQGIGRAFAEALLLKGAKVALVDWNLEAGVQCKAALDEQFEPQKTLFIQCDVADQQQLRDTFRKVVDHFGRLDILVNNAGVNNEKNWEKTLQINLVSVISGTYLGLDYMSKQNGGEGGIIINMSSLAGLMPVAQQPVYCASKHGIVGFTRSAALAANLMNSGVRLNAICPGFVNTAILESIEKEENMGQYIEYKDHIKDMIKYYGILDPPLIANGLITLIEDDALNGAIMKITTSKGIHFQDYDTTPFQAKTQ
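NADH formation kinetics: reaction with 30 uM PGE2 and 1 mM NAD+ (final), 20 nM enzyme, Tris-HCl pH 8 with Tween 20, after 15 min compound preincubation at room temperature. Fluorescence change, last versus first of five reads.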
Each line names hits and unclear results; the compound was inactive in the other large screens. Unless noted, calls follow the shape of the dose curve; as a rule, active = well fitted inhibition curve with a large enough effect (not every such curve was filed as active); inconclusive = small, poorly fitted or top-dose-only effect, or another doubt; inactive = no such curve, though single readings can be large or run the other way.

Cc1sc2nc3c(SC(C)C(=O)O)cc(C(=O)c4ccccc4O)cn3c(=O)c2c1C (stereo not given)	ALDH1A1 block 8.9µM (no result: IMPase cell inh)
c1cncc(-c2nn3cnnc3s2)c1	none
Cc1ccc(-n2nnnc2-c2ccco2)cc1	ALDH1A1 block inconclusive
CC(C)CCSc1nnc2n(-c3ccccc3)c(=O)c3c4c(sc3n12)CC(C)CC4 (stereo not given)	none (no result: ALDH1A1 block, HPGD block)
Fc1ccc(N2CCN(C(c3cccs3)c3nnnn3CCc3ccccc3)CC2)cc1 (stereo not given)	ALDH1A1 block 1µM, IMPase cell inh inconclusive
CCOc1cccc2c1OC(c1cc(OC)c(OC)c(OC)c1)N1N=C(c3ccc(C)o3)CC21 (stereo not given)	ALDH1A1 block inconclusive
CCCCCCNC(=O)c1ccc(Br)o1	HPGD block inconclusive (no result: IMPase cell inh)
Cc1ccc(N2C(=O)CC(N(CCc3ccccc3)C(=S)Nc3ccc(N(C)C)cc3)C2=O)cc1 (stereo not given)	ALDH1A1 block 28µM
CCCCCCCCCCCCCCCC(N)=O	none (no result: IMPase cell inh)
N#Cc1ccccc1Cn1cc(/C=C/[N+](=O)[O-])c2ccccc21	ALDH1A1 block 3.5µM, HPGD block 40µM (no result: IMPase cell inh)
COCCNc1cc(-c2ccccc2CN(C)C)ncn1	none (no result: IMPase cell inh)
CCOc1ccc(N(CC(=O)N/N=C/c2cc(Br)c(C)o2)S(C)(=O)=O)cc1	none (no result: IMPase cell inh, HPGD block)
COc1ccc(NC(=O)CC2C(=O)N(c3ccc(Cl)cc3)C(=S)N2CCc2ccncc2)cc1 (stereo not given)	none
FC(F)(F)c1ccccc1-c1nc(N2CCOCC2)c2ccccc2n1	none (no result: IMPase cell inh, HPGD block)
COc1ccc(NC2=C(C(C)=O)C(c3ccc4c(c3)OCO4)C(C(C)=O)C(C)(O)C2)cc1 (stereo not given)	ALDH1A1 block inconclusive
COC(=O)c1cc(COc2ccc3c4c(c(=O)oc3c2)CCC4)c(C)o1	none
COc1cc(OC)cc(C(=O)NCCNC(=O)c2ccccc2)c1	none
Cc1ccc(SCCNC(=O)/C=C/c2ccccc2Cl)cc1	ALDH1A1 block 13µM, HPGD block inconclusive
CCn1c(SCC(=O)NC2CCS(=O)(=O)C2)nnc1-c1ccccc1 (stereo not given)	none (no result: IMPase cell inh, HPGD block)
CCCOc1ccc(C(O)(CCC)CCN2CCCCC2)cc1 (stereo not given)	ALDH1A1 block 25.1µM
Cc1onc(C(=O)Nc2sc3c(c2C#N)CCCC3)c1[N+](=O)[O-]	ALDH1A1 block 7.1µM (no result: IMPase cell inh, HPGD block)
COc1ccc(-c2nnc3n2-c2ccccc2SC3)cc1OC	ALDH1A1 block 16µM, HPGD block 35µM
CCN1C(=O)c2cccc3c(NC(=O)c4ccc(OC)c(OC)c4)ccc1c23	ALDH1A1 block 4.47µM, IMPase cell inh inconclusive
O=C(CN1CCN(S(=O)(=O)c2ccccc2[N+](=O)[O-])CC1)NC(=O)NCc1ccco1	none (no result: IMPase cell inh, HPGD block)
O=C(NCc1ccccc1)c1ccc(Br)cc1Br	HPGD block 3.5µM (no result: IMPase cell inh)
CCOc1ccccc1N(CC(=O)NCCSc1ccccc1)S(=O)(=O)c1ccccc1	none (no result: ALDH1A1 block, HPGD block)
CC1(C)c2ssc(=S)c2-c2ccccc2N1C(=O)c1ccco1	none
COC(=O)c1c(NC(=O)CN2CCN(c3ccccc3Cl)CC2)sc(C)c1C	ALDH1A1 block 3.5µM
O=C(COc1nncc2ccccc12)NCC(F)(F)F	none (no result: IMPase cell inh, HPGD block)
Cc1ccc(NC(=O)c2c(NC(=O)C(F)(F)F)sc3c2CCCCC3)cc1	none (no result: ALDH1A1 block, HPGD block)
c1ccc(Oc2nc(NC3CCCCC3)c3[nH]cnc3n2)cc1	ALDH1A1 block inconclusive (no result: IMPase cell inh)
Cn1c(=O)c2c(nc(CN3CCOCC3)n2CCc2ccccc2)n(C)c1=O	ALDH1A1 block 7.08µM
O=C(CCN1C(=O)C2C3C=CC(C3)C2C1=O)N1CCN(c2ccccn2)CC1 (stereo not given)	ALDH1A1 block inconclusive, HPGD block inconclusive
CCc1ccc(NC(=O)CSCc2ccc(C(=O)O)cc2)cc1	none (no result: IMPase cell inh, HPGD block)
Cc1cccc(OCC(=O)Nc2ccc(Cl)c(-c3nc4ncccc4o3)c2)c1C	none (no result: ALDH1A1 block, HPGD block)
O=C(N1CCN(c2ccccn2)CC1)N1c2ccccc2Sc2ccccc21	none
COC(=O)c1ccc(C23CC2(C(NP(=O)(c2ccccc2)c2ccccc2)c2ccccc2)C3)cc1 (stereo not given)	ALDH1A1 block 31.6µM (no result: IMPase cell inh)
Cc1ccc(C(=O)NCc2ccccc2)cc1Br	ALDH1A1 block inconclusive, HPGD block 25µM (no result: IMPase cell inh)
COc1ccc2c(c1)OCc1c-2oc2cc(OC)ccc12	none (no result: IMPase cell inh)
C=C(C)CNC(=S)N/N=C(\C)c1ccc(Cl)s1	ALDH1A1 block inconclusive (no result: IMPase cell inh)
CCOC(=O)C1C(=O)C=C(c2ccc(C)cc2)CC1c1ccccc1 (stereo not given)	none (no result: IMPase cell inh, HPGD block)
O=C(Nc1ccccc1)N1CC[C@@]2(CCCN(C(=O)c3cccc(F)c3)C2)C1	none (no result: IMPase cell inh)
Cn1c(SCC(=O)N2CCN(c3ccccc3)CC2)nnc1-c1ccco1	ALDH1A1 block 13µM
O=C(Cc1cccs1)NC1CCCC1	none (no result: IMPase cell inh, HPGD block)
COc1cccc(NC(=O)Cn2cc3c(n2)CCCCC3)c1	ALDH1A1 block inconclusive
CN1CC[C@@]2(CCCN(C(=O)c3cc(C(F)(F)F)cc(C(F)(F)F)c3)C2)C1	none (no result: IMPase cell inh)
CCN(CC)CCNC(=O)C1c2ccccc2C(=O)N(CCOC)C1c1ccc(F)cc1 (stereo not given)	none
CC1CCC(NC(=S)NCCN(C)C)CC1 (stereo not given)	ALDH1A1 block 1.58µM (no result: IMPase cell inh, HPGD block)
O=C(N/N=C\c1cccc(OC(=O)c2ccco2)c1)c1ccc2c(c1)OCO2	none (no result: IMPase cell inh)
CC(=O)c1ccc(NC(=O)CSCCO)cc1	none
C=CCn1c(SCc2cc(=O)n3ccsc3n2)nc2sc(C)c(C)c2c1=O	none
O=C(CSc1nncc2ccccc12)N1CCCCC1	ALDH1A1 block 10µM (no result: IMPase cell inh, HPGD block)
COC(=O)C1=C(C)NC(=O)/C1=C\c1cccs1	none
CC(=O)O[C@@H]1CC2C(C)(C)C(=O)C=C[C@]2(C)C2CC[C@]3(C)C(=CC[C@H]3C3CO[C@@H](C(C)(C)O)[C@H](O)C3)[C@@]21C (stereo not given in full)	none (no result: IMPase cell inh)
Cc1ccc(Oc2ccc(/C=N/O)cn2)cc1	none
COc1cc([C@H](O)CO)ccc1O	none (no result: ALDH1A1 block, HPGD block)
Cc1cccc(NC(=O)c2cc(NC(=O)c3ccco3)ccc2Cl)n1	none
Cn1c(=O)c2c(nc(SCC(=O)N3CCCCCC3)n2C)n(C)c1=O	ALDH1A1 block inconclusive
CCOC(=O)N1CCN(CC(O)c2ccc3cc[nH]c3c2)CC1 (stereo not given)	none
CC1=C(C(=O)Nc2ccccc2)C(CC(C)C)n2nc(SCc3ccccc3C)nc2N1 (stereo not given)	none (no result: ALDH1A1 block, HPGD block)
COc1ccc(NC(=O)CCc2nc3ccccc3[nH]2)cc1	none (no result: IMPase cell inh, HPGD block)
Cc1sc(NC(=S)NC(=O)CCc2ccccc2)c(C(N)=O)c1C	ALDH1A1 block inconclusive (no result: IMPase cell inh)
CCCCn1c(/N=C/c2ccc(N(C)C)cc2)nc2ccccc21	ALDH1A1 block 2.8µM
CCOC(=O)c1c(NC(=O)CSc2nnc(-c3ccccc3C)n2C)sc(C(C)=O)c1C	ALDH1A1 block 25µM, HPGD block inconclusive

Compound activity (PubChem BioAssay)
